Only some compounds are listed: those with a hit (about 15% of all), similar ones and a draw of the others.
ELG1 repair inh: qHTS screen for small molecules that inhibit ELG1-dependent DNA repair in human embryonic kidney (HEK293T) cells expressing luciferase-tagged ELG1. HEK293T ELG1-luciferase reporter, luminescence, 16 h; DNA damage induced by 5-fluorouridine. Potency, µM (series often up to 46.1 µM), actives largely listed as inhibitors. 2.3% of 330,000 active. AID 504467, 2011; also: nearly all actives have a fitted effect of over 55% in size
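Cells (2,000 per well) received 5-fluorouridine plus test compound or DMSO and were incubated 16 hr at 37 °C, 5% CO2. Luciferase activity was read by luminescence 30 min after ONE-Glo addition; signal suppression marked inhibition of damage-induced ELG1 function.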
TDP1 cell CPT: qHTS for Inhibitors of human tyrosyl-DNA phosphodiesterase 1 (TDP1): qHTS in cells in presence of CPT; chicken DT40 Tdp1-/-;hTDP1 cells + 20 nM CPT, ATP luminescence, 48 h; 12% of 420,000 active; Potency, µM (top dose mostly 46.2 µM), usual class: inhibitors; also: nearly all actives have a fitted effect of over 55% in size
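Chicken DT40 Tdp1-/- cells stably complemented with human TDP1 were seeded at 400 cells/well in medium containing 20 nM camptothecin, exposed to pin-transferred compounds, and grown at 37 °C for at least 48 hr. Viability was read as ATP luminescence.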
RORg inh: qHTS for inhibitors of ROR gamma transcriptional activity; 5.4% of 310,000 active; Nuclear receptor ROR-gamma (Mus musculus), P51450; Potency, µM (highest dose often 53.6 µM), actives largely listed as inhibitors; Drosophila S2 Gal4-RORgamma UAS-luciferase reporter, 20 h; also: nearly all actives have a fitted effect of over 60% in size
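A Gal4/UAS one-hybrid system in insect cells: metallothionein-promoter Gal4–ROR gamma fusion plus Photinus luciferase reporter. Copper sulfate 700 uM final, 20 hr ambient incubation, luminescent detection after 10 min with reagent.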
Gal4-VP16 FLuc: VP16 counterscreen qHTS for inhibitors of ROR gamma transcriptional activity. Drosophila S2 Gal4-VP16 UAS-luciferase, luminescence, 20 h. Potency, µM (series often up to 53.6 µM), most hits filed as inhibitors. 3.5% of 310,000 active. AID 2546, 2010;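 also: Gal4-VP16 expression switched on by copper sulfate through the metallothionein promoter; nearly all actives have a fitted effect of over 50% in size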
DT40 TDP1 no CPT: qHTS for Inhibitors of human tyrosyl-DNA phosphodiesterase 1 (TDP1): qHTS in cells in absence of CPT. DT40 Tdp1-/- hTDP1 cells, no CPT, ATP luminescence, 48 h. Potency, µM (top dose mostly 46.2 µM), actives largely listed as inhibitors. 15% of 420,000 active. AID 686978, 2013; also: nearly all actives have a fitted effect of over 55% in size
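DT40 Tdp1-/-;hTDP1 cells, no CPT (DMSO vehicle only), 400 cells/well; compounds pin-transferred; ≥48 hr, 37 °C; CellTiter-Glo 30 min RT dark, luminescence read.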
12-LOX inh: Primary qHTS assay for inhibitors of human arachidonate 12S-lipoxygenase (ALOX12): Round 2. Polyunsaturated fatty acid lipoxygenase ALOX12 (Homo sapiens), P18054. purified 12hLO, xylenol orange hydroperoxide absorbance. Potency, µM (highest dose often 108 µM), usual class: inhibitors. 1.1% of 580,000 active. AID 1671190, 2021
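Purified human 12hLO (150 nM final) in 25 mM Hepes, 0.01% Triton X-100, pH 7.0 was preincubated 15 min at room temperature with compound. Then 40 uM arachidonic acid was added, 30 min. Hydroperoxide was read by Fe-XO absorbance ratio 573/405 nm.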
Of the large screens only hits and unclear results are named; the others gave an inactive call. Calls follow the shape of the dose curve; as a rule, active = well fitted curve in the direction sought with a large enough effect; inconclusive = small, poorly fitted or top-dose-only effect, or another doubt; inactive = no such curve, though single readings can be large; an effect the other way counts as inactive or inconclusive.

COC(=O)C1=C(C)N(Cc2ccccc2)C(=O)N[C@H]1c1cccc(C(F)(F)F)c1	TDP1 cell CPT inconclusive, DT40 TDP1 no CPT inconclusive
CCSc1nsc(NC(=O)Nc2ccccc2Cl)n1	TDP1 cell CPT inconclusive, DT40 TDP1 no CPT 14.6µM (no result: ELG1 repair inh, RORg inh, Gal4-VP16 FLuc)
O=C(Nc1ncnc2sc3c(c12)CCCCC3)c1ccco1	TDP1 cell CPT inconclusive, RORg inh inconclusive, Gal4-VP16 FLuc inconclusive
Cc1ccc(SCCNC(=O)c2ccccc2)cc1	none
C[C@H]1CCC/C=C/[C@@H]2C[C@H](O)C[C@H]2[C@H](O)[C@H](S(=O)c2ccc(O)cc2)CC(=O)O1 (some centres not stated)	TDP1 cell CPT 0.58µM, DT40 TDP1 no CPT 0.73µM, 12-LOX inh 40µM (no result: ELG1 repair inh, RORg inh, Gal4-VP16 FLuc)
CCC1CN(C(=O)N2CCC(C(=O)NCCC3=CCCCC3)CC2)c2cc(C)ccc2O1 (configuration not stated)	TDP1 cell CPT 15µM, DT40 TDP1 no CPT 15µM (no result: ELG1 repair inh, RORg inh, Gal4-VP16 FLuc)
Cc1nc2c(OCc3ccc(C(F)(F)F)cc3)cccn2c1N(C)CC1CC1	TDP1 cell CPT inconclusive, DT40 TDP1 no CPT 23µM (no result: ELG1 repair inh, RORg inh, Gal4-VP16 FLuc)
Cn1ncc(N2CCC(CNC(=O)c3cn4cccnc4n3)C2)cc1=O (configuration not stated)	none (no result: ELG1 repair inh, TDP1 cell CPT, RORg inh, Gal4-VP16 FLuc, DT40 TDP1 no CPT)
CCOC(=O)C1CCN(C(=O)Cn2nc(C)n3nc(-c4ccc(OC)cc4)cc3c2=O)CC1	ELG1 repair inh inconclusive, TDP1 cell CPT 23µM, DT40 TDP1 no CPT 21µM
Cc1ccc(C(=O)C(C)OC(=O)Cc2n[nH]c(=O)c3ccccc23)cc1 (configuration not stated)	TDP1 cell CPT 12µM, DT40 TDP1 no CPT 18µM, 12-LOX inh inconclusive (no result: RORg inh, Gal4-VP16 FLuc)
CCCCC(=O)N(C)c1c(CC)nc2c(OCc3ccc(C(F)(F)F)cc3)cccn12	TDP1 cell CPT inconclusive, DT40 TDP1 no CPT inconclusive (no result: ELG1 repair inh, RORg inh, Gal4-VP16 FLuc)
O=C(Nc1ccc(Cl)cc1)C1CCN(C(=O)c2ncn3c2COC(c2ccccc2)C3)CC1 (configuration not stated)	none (no result: ELG1 repair inh, TDP1 cell CPT, RORg inh, Gal4-VP16 FLuc, DT40 TDP1 no CPT)
COCCNC(=O)c1cc(-c2cccs2)on1	ELG1 repair inh inconclusive, TDP1 cell CPT inconclusive, DT40 TDP1 no CPT 23µM
NS(=O)(=O)c1ccc(Sc2ccccn2)c([N+](=O)[O-])c1	ELG1 repair inh inconclusive, DT40 TDP1 no CPT inconclusive
Cc1cc2ccccn2c1C(=O)c1cc([N+](=O)[O-])cc([N+](=O)[O-])c1	ELG1 repair inh inconclusive
CN1Cc2cccn2CC1CNC(=O)c1ccoc1 (configuration not stated)	none (no result: ELG1 repair inh, TDP1 cell CPT, RORg inh, Gal4-VP16 FLuc, DT40 TDP1 no CPT)
Cc1noc(C)c1COc1ccccc1C(=O)N1CCN(S(=O)(=O)c2ccccc2F)CC1	ELG1 repair inh inconclusive, TDP1 cell CPT inconclusive (no result: RORg inh, Gal4-VP16 FLuc)
CCc1cccc(C)c1NC(=O)NCC(O)c1ccccc1 (configuration not stated)	none (no result: ELG1 repair inh, TDP1 cell CPT, RORg inh, Gal4-VP16 FLuc, DT40 TDP1 no CPT)
Cc1ccc(C(=O)N/C(=C\c2ccc(Cl)cc2)C(=O)NCCCN2CCOCC2)cc1	none
O=C1Nc2ccccc2CC12CCN(Cc1ccccc1)C2 (configuration not stated)	none (no result: ELG1 repair inh, TDP1 cell CPT, RORg inh, Gal4-VP16 FLuc, DT40 TDP1 no CPT)
COc1ccc(Nc2nc(-c3ccccc3)nc3ccccc23)cc1	ELG1 repair inh 21µM, TDP1 cell CPT inconclusive, DT40 TDP1 no CPT inconclusive
COc1ccc(C(O)c2nc3ccccc3n2C)cc1OC (configuration not stated)	ELG1 repair inh 9.2µM, TDP1 cell CPT 9.2µM, Gal4-VP16 FLuc 6.3µM, DT40 TDP1 no CPT 12µM
Cc1cc(C)c([N+](=O)[O-])cc1-c1ccc(/C=N/c2c(-c3ccco3)nc3ccccn23)o1	ELG1 repair inh inconclusive, TDP1 cell CPT 14.6µM, DT40 TDP1 no CPT 14.6µM, 12-LOX inh inconclusive
